aSyn yeast inh – qHTS of alpha-syn Inhibitors; Yeast expressing alpha-synuclein, growth rescue, BacTiter-Glo, 24 h; Potency, µM (top dose mostly 46.1 µM), without a hit: at the highest dose growth rescue (activation), actives largely listed as activators; hit rate 0.14% among 370,000; AID 652106, 2013; note: % of control where 0% means no effect; nearly all actives have a fitted effect of over 65% in size
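Screening used galactose-induced yeast with toxic alpha-synuclein levels, exposed to compound for 24 hr at 30 deg C. Cell growth, read with BacTiter-Glo luminescence, gave the measured signal.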
Abeta rescue – qHTS for compounds that reverse cellular toxicity of Amyloid beta (A-beta) peptide in yeast: Primary Screen; AID 1347071, 2019; hit rate 0.063% among 410,000; Potency, µM (titrated, usually from 46.1 µM), hits mostly activators; yeast expressing A-beta42, growth rescue, OD600, 48 h; response scale: 0% DMSO, 100% iron-clioquinol control; note: nearly all actives have a fitted effect of over 55% in size
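Growth rescue measured by 600 nm absorbance after 48 h yeast culture at 30 C with compound. Values normalized between DMSO and an equimolar ferric chloride plus clioquinol control.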
Mito fusion yeast – qHTS Assay for Small Molecule Inhibitors of Mitochondrial Division or Activators of Mitochondrial Fusion. S. cerevisiae fusion-defective mutant growth rescue, CellTiterGlo 48 h. Potency, µM (highest dose often 46.1 µM), without a hit: top-dose growth rescue (activation), actives largely listed as activators. hit rate 0.23% among 320,000. AID 485298, 2010; note: % of control where 0% means no effect; nearly all actives have a fitted effect of over 45% in size
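Compounds are tested for their ability to restore growth of mitochondrial fusion-defective yeast strains at non-permissive 37C in YPEG medium over 48 hours. Viability is quantified by luciferase luminescence.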
TDP-43 yeast inh – qHTS of TDP-43 Inhibitors. TDP-43 expressing yeast growth rescue, BacTiter-Glo, 24 h. Potency, µM (titrated, usually from 46.1 µM), inactives show at the highest dose growth rescue (activation), usual class: activators. hit rate 1.8% among 410,000; note: % of control where 0% means no effect; nearly all actives have a fitted effect of over 50% in size
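Growth rescue of TDP-43-toxic yeast measured as ATP luminescence (BacTiter-Glo). Cells grown to mid-log in raffinose, induced in galactose at OD600=0.02, exposed to compound 24 hr at 30 deg C.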
FUS yeast rescue – qHTS for Suppressors of FUS Proteinopathy: Primary screen using FUS-linked yeast assay | S. cerevisiae FUS-expressing, growth rescue, OD600, 24 h | Potency, µM (doses to about 76.6 µM), actives largely listed as activators | hit rate 0.24% among 390,000;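 note: plate controls were DMSO vehicle for no effect and reference control for full effect; nearly all actives have a fitted effect of over 55% in size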
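S. cerevisiae expressing FUS from galactose induction served as the toxicity model. Growth after 24hr at 30C, read as absorbance at 600 nm, indicates suppression of toxicity; compounds dosed at several concentrations.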
Starred values were filed as active, the others as inactive; i = inactive; ? = inconclusive; . = no result shown; [ ] = dose if it differs, or a comment. Most compounds without a hit are left out; they make up all but 2.2% or so of the library. Calls come from the whole dose curve; as a rule, active = well fitted curve in the direction sought with a large enough effect; inconclusive = small, poorly fitted or top-dose-only effect, or another doubt; inactive = no such curve, though single readings can be large; an effect the other way counts as inactive or inconclusive. Potency is the fitted concentration of half-maximal effect.

SMILES	aSyn yeast inh	Abeta rescue	Mito fusion yeast	TDP-43 yeast inh	FUS yeast rescue
O=C(NCc1ccccc1Cl)c1ccc(-n2cnc3cccnc32)cc1	.	i	.	.	i
Cc1oc(-c2ccccc2F)nc1CS(=O)(=O)CC(=O)NC(C)CCc1ccccc1 (stereo not drawn)	5.3%	i	11.2µM*	-14.2%	i
Cc1ccccc1CN1C(=O)c2ccccc2Sc2ccc(C(=O)NCCc3ccccc3)cc21	.	i	.	-0.1%	?
Oc1ccccc1/C=N/Nc1cccc2cccnc12	-16.6%	i	-10.7%	17.8µM*	i
CCOc1cc2c(cc1/C=C/C(=O)O)OC(C)C2 (stereo not drawn)	-9.6%	i	6.4%	22.4µM*	i
CCOc1ccccc1C(=O)N1CC(=O)Nc2ccc(Cl)cc2C1c1ccccc1 (stereo not drawn)	.	i	.	20.7%	i
CCCCCCCc1n[nH]c(=S)n1Cc1ccccc1	1.8%	?	11.5%	15.8µM*	i
CCN(CC)CCCNC(=O)c1ccc2c(c1)NC(=O)C(CS(=O)(=O)Cc1ccc(F)cc1Cl)N2 (stereo not drawn)	.	i	.	-1.4%	25.1µM*
CC(=O)OC1CCC2(C)C(CCC3C4CC=C(C(C)=O)C4(C)OC(=O)CC32)C1 (stereo not drawn)	-19.4%	i	.	-85.0%	i
CN(/N=C/c1ccccc1Cl)c1ncc(Cl)cc1C(F)(F)F	-9.4%	i	-5.5%	0.0%	i
COc1ccc(OC)c(/C=C2\SC(N3CCCC(C)C3)=NC2=O)c1 (stereo not drawn)	0.7%	i	12.6µM*	16.9%	i
Fc1ccc(CNc2ccn3nc(-c4ccccc4)cc3n2)cc1	14.9%	?	.	17.8µM*	?
C=CCN1[C@H](CO)[C@H](c2ccc(C#CC3(O)CCCC3)cc2)[C@@H]1C#N	.	.	.	.	i
CCn1nc(C)c2c(-c3ccccc3)cc(=O)n(C(C)C(=O)NCCc3ccccc3)c21 (stereo not drawn)	.	i	.	?	i
CCCCC(=O)Nc1cccc(-c2nc3ccccc3s2)c1	.	i	.	13.4%	i
COc1ccc(Cl)cc1NC(=S)NCCSc1ccc(C)cc1	-6.2%	i	5.0%	22.4µM*	.
c1ccc(-n2ncc3c(NC4CCCC4)ncnc32)cc1	.	i	.	?	i
O=C(O)c1ccccc1NS(=O)(=O)c1cccc(C(F)(F)F)c1	13.5%	i	-0.2%	-6.0%	i
OCCN1CCN(c2ncnc3scc(-c4ccc(F)cc4)c23)CC1	-6.2%	i	-1.6%	12.3%	i
O=C(Cc1ccccc1[N+](=O)[O-])OCC(=O)c1ccccc1Br	1.9%	i	.	12.6µM*	i
CCOc1ccc(CCNC(=O)Cn2ncc3c(=O)oc4ccc(C)cc4c32)cc1	.	i	.	19.9%	i
CCOC(=O)c1cn2nc(SCc3ccccc3)nc2nc1C	1.1%	i	-1.8%	15.8µM*	i
CCCCOc1ccc(C(=O)NNC(=S)NC(=O)CC)cc1	-13.5%	i	-30.0%	?	i
Clc1cccc(CNc2ncnc3nc[nH]c23)c1	-4.9%	.	.	.	.
CC(C)c1ccc(NC(=O)CN2C(=O)COc3ccc(S(=O)(=O)N4CCCCC4)cc32)cc1	.	i	.	20.1%	i
SMILES	aSyn yeast inh	Abeta rescue	Mito fusion yeast	TDP-43 yeast inh	FUS yeast rescue
Cc1cc(C)c(OCC(=O)OC(C)C(=O)N2CCc3ccccc32)c(C)c1 (stereo not drawn)	-18.9%	i	11.3%	22.4µM*	i
O=C(Nc1ccc(N2C(=O)CC3(CCCCC3)C2=O)c(Cl)c1)c1ccccn1	.	.	.	.	i
CCOC(=O)CC[C@@]1(C(=O)OCC)C[C@@H](CC(=O)NCCc2ccccc2OC)C(=O)N2CCCC=C21	.	.	.	.	i
COC(=O)[C@]12C[C@H](CC(=O)NCCC(C)C)C(=O)N(Cc3ccco3)C1=C[C@H](C(C)C)O[C@@H]2C1CC1	.	.	.	.	i
Cc1cc(C)n(-c2ccc(C(=O)N3CCc4ccccc43)cc2)n1	-3.2%	i	11.5%	11.2µM*	i
CC(C)CS(=O)(=O)c1oc(-c2ccc(F)cc2)nc1S(=O)(=O)c1ccccc1	.	i	.	20µM*	i
COCCNC(=O)c1ccc2c(c1)ncn2-c1cccc(C)c1	.	i	1.0%	.	i
O=C(Nc1cccc(NC(=O)c2ccccc2Cl)c1)c1ccco1	-11.1%	i	3.2%	17.8µM*	i
COc1cccc(NC(=O)N2CCc3nc(Nc4cc(Cl)cc(Cl)c4)ncc3C2)c1	?	?	.	15.8µM*	28.2µM*
CCc1sc(C(=O)Nc2nc(C)cs2)cc1C	-24.3%	i	-5.6%	20µM*	i
CCCS(=O)(=O)N1CCN(C(=O)c2ccc(-c3ccccc3)cc2)CC1	?	i	-8.3%	17.8µM*	i
O=S(=O)(c1ccc2c(c1)CCCC2)N1CCN(c2nc(-c3cccs3)nc3ccccc23)CC1	1.1%	.	.	.	.
COc1cccc(OC)c1C(=O)OCC(=O)Nc1ccc(OC(F)(F)F)cc1	-3.9%	i	12.2%	14.1µM*	i
CC(C)Cn1c(/C=C/c2ccc(F)cc2)nc2ccccc21	-13.9%	i	.	14.1µM*	i
Cc1ccc(-n2ncc(C(=O)NCCCN3CCN(C)CC3)c2C2CCN(C(=O)OC(C)(C)C)CC2)cc1	.	i	.	2.7%	i
CC(C)c1ccc2oc(-c3cc(N)ccc3O)nc2c1	-10.7%	i	-17.0%	20µM*	i
CC(=O)Nc1ccc(C(=O)OCC(=O)c2ccc(S(=O)(=O)N3CCCCC3)cc2)cc1	-4.4%	i	1.7%	0.0%	7.94µM*
Cc1ccc(CNC(=O)c2ccc(N3CCC4(CC3)CC(c3ccccc3)=NO4)c(NC(=O)c3ccco3)c2)cc1	-1.9%	i	-2.1%	20.8%	17.8µM*
Cc1ccc(NC(=S)c2ccncc2)cc1	2.0%	.	-17.9%	19.4%	i
COc1cc(CNc2ncnc3c2ncn3[C@H]2CN(Cc3cccc(C(F)(F)F)c3)C[C@@H](CO)O2)cc(OC)c1OC	14.9%	i	.	7.1%	?
COc1ccc(CCNc2ncnc3onc(C)c23)c(OC)c1	.	i	.	17.2%	i
O=C(CN1CC[n+]2c(-c3cccs3)csc21)c1ccc(-c2ccccc2)cc1	-11.2%	i	-3.8%	3.55µM*	i
CCc1sc(-c2cc3ccccc3oc2=O)nc1-c1ccc(C)cc1	-1.2%	.	.	.	.

Screening results (PubChem)
